Test results reported in the supplement of paper PMC11732987, “Enantioselective OTUD7B fragment discovery through chemoproteomics screening and high-throughput optimisation” (Communications Chemistry, 2025).
Unmarked numbers belong to inactive results.

How the values were obtained:
Experiment in all cases: log2 ratio of Biotin-Ahx-Ub-VS probe labelling (fragment/DMSO); higher = less target engagement (more negative = stronger competition), active = hit call of the paper (q ≤ 0.05, log2 ratio ≤ -1)
Details in all cases: compound concentration: 200 uM; treatment time: 3 h
[1] = biological target: T1, OTUD6B (UniProt Q8N6M0)
T1 sequence (whole entry): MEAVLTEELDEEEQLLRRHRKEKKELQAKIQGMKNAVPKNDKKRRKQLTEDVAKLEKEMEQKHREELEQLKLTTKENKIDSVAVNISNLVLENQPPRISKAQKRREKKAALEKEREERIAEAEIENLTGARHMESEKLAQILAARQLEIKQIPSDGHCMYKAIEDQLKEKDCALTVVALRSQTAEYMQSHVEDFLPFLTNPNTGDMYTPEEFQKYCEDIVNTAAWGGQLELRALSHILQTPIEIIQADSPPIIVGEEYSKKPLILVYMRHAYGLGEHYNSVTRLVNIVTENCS
Outline: (§1)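 Average log2 ratios of fragment over vehicle were obtained by unpaired t-test from global-median-normalised Spectronaut label-free quantities. Proteins with ≥2 unique peptides were included. HEK293T lysate (495 µg per sample) was treated in triplicate with fragment at 200 µM or vehicle for 3 h, then with Biotin-Ahx-Ub-VS at 0.5 µM final for 1 h, and labelled DUBs were NeutrAvidin-enriched and run by diaPASEF LC-MS/MS.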

[2] = biological target: T2, OTUD7B (UniProt Q6GQQ9)
T2 sequence (whole entry): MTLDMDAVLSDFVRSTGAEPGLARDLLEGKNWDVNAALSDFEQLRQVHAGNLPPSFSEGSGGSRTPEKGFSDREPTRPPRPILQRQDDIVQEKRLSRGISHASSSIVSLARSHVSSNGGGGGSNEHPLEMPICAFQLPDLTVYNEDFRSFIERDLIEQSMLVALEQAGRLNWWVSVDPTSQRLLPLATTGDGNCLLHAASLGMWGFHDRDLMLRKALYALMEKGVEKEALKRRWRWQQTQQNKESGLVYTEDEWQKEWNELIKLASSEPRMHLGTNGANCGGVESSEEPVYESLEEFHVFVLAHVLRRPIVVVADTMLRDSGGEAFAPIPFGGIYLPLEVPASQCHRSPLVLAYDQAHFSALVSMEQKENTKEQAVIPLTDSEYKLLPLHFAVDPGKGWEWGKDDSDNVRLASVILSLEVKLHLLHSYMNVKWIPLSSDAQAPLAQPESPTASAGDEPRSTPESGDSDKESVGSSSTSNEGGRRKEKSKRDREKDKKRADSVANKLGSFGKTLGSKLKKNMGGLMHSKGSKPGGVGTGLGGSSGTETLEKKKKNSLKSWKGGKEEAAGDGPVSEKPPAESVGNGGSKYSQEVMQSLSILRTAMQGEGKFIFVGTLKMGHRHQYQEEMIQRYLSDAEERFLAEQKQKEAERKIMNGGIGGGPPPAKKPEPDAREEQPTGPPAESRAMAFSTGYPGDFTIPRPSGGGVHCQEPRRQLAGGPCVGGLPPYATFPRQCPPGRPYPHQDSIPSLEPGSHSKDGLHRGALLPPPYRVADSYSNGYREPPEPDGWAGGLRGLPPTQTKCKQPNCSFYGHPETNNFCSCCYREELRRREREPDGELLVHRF
Outline: as §1

[3] = biological target: PRPF8 (UniProt Q6P2Q9)
Outline: as §1

[4] = biological target: T3, PSMD7 (UniProt P51665)
T3 sequence (whole entry): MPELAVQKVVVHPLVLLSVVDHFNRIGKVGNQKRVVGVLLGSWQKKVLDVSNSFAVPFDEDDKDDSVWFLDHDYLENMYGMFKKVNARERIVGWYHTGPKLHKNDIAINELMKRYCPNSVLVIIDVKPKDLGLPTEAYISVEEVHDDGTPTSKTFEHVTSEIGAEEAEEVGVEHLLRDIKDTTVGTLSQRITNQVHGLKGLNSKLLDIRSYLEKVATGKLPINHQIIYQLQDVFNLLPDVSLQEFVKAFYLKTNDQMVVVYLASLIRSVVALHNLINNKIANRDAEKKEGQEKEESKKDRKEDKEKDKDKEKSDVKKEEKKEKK
Outline: as §1

[5] = biological target: UCHL1 (UniProt P09936)
Outline: as §1

[6] = biological target: T4, UCHL3 (UniProt P15374)
T4 sequence (whole entry): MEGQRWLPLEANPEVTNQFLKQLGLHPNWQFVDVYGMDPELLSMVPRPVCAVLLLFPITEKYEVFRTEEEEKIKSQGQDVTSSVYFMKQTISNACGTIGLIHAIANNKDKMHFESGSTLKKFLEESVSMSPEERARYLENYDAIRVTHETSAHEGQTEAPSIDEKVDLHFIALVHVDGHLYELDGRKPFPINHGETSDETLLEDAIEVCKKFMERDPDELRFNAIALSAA
Outline: as §1

[7] = biological target: T5, UCHL5 (UniProt Q9Y5K5)
T5 sequence (whole entry): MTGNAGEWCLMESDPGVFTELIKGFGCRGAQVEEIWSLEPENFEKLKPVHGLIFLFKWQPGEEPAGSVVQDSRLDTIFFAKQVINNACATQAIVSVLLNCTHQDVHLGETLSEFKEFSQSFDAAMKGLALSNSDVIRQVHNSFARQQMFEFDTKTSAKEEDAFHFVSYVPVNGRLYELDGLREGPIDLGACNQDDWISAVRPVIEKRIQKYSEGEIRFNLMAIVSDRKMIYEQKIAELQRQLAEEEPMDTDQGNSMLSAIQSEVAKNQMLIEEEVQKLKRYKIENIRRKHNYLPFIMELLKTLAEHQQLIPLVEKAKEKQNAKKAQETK
Outline: as §1

[8] = biological target: USP10 (UniProt Q14694)
Outline: as §1

[9] = biological target: T6, USP15 (UniProt Q9Y4E8)
T6 sequence (whole entry): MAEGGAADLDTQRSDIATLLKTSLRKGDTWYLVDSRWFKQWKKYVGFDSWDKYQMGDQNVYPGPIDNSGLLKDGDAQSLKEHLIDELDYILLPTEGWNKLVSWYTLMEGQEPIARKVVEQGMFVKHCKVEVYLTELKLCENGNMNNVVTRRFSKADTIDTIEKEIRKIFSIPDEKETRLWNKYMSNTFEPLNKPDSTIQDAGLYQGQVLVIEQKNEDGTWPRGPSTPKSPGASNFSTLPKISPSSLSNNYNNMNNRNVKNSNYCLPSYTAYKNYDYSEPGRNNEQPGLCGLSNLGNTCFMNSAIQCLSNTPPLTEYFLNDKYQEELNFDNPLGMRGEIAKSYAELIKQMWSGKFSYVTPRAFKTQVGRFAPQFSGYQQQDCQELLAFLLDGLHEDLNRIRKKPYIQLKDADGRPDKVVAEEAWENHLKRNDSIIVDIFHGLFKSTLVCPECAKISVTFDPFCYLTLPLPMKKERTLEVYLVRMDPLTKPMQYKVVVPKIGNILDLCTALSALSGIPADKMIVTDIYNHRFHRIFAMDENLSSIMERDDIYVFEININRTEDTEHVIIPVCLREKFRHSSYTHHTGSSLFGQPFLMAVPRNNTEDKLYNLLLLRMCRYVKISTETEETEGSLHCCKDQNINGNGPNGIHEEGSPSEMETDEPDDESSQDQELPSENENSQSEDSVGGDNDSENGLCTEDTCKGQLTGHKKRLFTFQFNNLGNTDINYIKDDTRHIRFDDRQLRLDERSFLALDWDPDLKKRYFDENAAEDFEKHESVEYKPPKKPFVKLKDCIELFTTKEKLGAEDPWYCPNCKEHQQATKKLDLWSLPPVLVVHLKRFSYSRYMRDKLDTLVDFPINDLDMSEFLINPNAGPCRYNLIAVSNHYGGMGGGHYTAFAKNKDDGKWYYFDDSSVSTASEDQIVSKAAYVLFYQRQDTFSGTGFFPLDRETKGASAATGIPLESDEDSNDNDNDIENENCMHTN
Outline: as §1

[10] = biological target: USP16 (UniProt Q9Y5T5)
Outline: as §1

Sequence of UCHL1 (P09936 whole entry, looked up): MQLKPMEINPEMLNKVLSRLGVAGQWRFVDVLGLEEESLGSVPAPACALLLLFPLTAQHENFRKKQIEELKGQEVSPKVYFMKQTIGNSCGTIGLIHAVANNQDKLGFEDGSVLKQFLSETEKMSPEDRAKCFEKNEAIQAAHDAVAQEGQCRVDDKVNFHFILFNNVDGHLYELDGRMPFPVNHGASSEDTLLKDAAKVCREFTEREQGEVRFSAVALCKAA
Sequence of USP10 (Q14694 whole entry): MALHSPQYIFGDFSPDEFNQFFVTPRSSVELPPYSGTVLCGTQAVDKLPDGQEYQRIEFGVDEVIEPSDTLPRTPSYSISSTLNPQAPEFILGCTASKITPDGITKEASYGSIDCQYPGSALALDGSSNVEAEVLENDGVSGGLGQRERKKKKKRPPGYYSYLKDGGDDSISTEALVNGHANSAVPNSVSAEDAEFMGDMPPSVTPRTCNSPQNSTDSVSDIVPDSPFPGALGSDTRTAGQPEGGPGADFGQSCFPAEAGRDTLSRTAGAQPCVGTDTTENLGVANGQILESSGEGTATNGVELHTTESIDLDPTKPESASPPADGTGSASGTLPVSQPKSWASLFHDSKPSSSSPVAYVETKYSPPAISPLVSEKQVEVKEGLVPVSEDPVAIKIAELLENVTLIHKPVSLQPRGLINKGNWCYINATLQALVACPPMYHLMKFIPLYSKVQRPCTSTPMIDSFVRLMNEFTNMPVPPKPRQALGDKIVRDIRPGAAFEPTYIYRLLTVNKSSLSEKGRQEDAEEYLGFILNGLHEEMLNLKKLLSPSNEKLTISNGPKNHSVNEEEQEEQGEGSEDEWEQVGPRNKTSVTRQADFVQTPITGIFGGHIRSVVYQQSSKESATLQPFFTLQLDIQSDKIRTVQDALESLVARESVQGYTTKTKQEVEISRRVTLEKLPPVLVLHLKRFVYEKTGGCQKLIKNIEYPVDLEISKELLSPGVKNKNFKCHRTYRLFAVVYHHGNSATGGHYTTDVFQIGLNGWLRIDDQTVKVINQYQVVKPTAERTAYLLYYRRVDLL
Sequence of USP16 (Q9Y5T5 whole entry, looked up): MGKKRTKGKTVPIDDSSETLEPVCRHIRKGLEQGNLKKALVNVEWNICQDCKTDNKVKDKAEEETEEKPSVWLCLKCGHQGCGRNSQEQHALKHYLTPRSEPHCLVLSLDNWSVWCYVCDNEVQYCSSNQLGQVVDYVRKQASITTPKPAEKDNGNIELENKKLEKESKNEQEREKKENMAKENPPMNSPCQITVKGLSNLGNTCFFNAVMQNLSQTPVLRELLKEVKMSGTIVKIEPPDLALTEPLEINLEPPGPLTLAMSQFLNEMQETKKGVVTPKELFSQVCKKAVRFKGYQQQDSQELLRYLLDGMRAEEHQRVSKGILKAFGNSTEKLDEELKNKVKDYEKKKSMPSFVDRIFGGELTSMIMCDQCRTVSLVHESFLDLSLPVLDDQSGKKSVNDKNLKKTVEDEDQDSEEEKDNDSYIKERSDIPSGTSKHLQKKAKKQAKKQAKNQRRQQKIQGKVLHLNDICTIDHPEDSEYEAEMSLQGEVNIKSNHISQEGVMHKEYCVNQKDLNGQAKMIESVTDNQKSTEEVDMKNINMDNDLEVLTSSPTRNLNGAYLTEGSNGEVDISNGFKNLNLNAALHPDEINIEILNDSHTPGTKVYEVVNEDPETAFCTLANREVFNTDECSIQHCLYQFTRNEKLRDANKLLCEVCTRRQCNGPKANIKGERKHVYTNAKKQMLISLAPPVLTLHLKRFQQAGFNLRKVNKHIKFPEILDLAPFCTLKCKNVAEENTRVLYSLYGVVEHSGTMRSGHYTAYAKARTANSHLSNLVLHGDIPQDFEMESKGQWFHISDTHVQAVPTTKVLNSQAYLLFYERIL

Compound	log2 ratio of Biotin-Ahx-Ub-VS probe labelling [1]	log2 ratio of Biotin-Ahx-Ub-VS probe labelling [2]	log2 ratio of Biotin-Ahx-Ub-VS probe labelling [3]	log2 ratio of Biotin-Ahx-Ub-VS probe labelling [4]	log2 ratio of Biotin-Ahx-Ub-VS probe labelling [5]	log2 ratio of Biotin-Ahx-Ub-VS probe labelling [6]	log2 ratio of Biotin-Ahx-Ub-VS probe labelling [7]	log2 ratio of Biotin-Ahx-Ub-VS probe labelling [8]	log2 ratio of Biotin-Ahx-Ub-VS probe labelling [9]	log2 ratio of Biotin-Ahx-Ub-VS probe labelling [10]
N#Cc1ccc(CNC(=O)CCl)cc1	0.025	-0.865	-0.187	-0.28	-1.19 (active)	0.183	-0.131	-0.0787	-0.145	0.29
CCC(NC(=O)CCl)c1ccc(Cl)cc1 (stereo not given)	0.0691	-1.12 (active)	0.164	-0.0211	-1.12 (active)	0.495	-0.175	-0.0683	-0.0837	-0.0971
CNC(=O)Cn1cc(NC(=O)CCl)cn1	-0.476	-0.454	1e-05	-0.0882	-1.59 (active)	0.189	-0.399	-0.209	-0.375	-0.148
Cc1nc(-c2cccc(NC(=O)CCl)c2)cs1	-0.247	-0.69	0.052	-0.167	-0.133	-0.844	-0.43	-0.202	-0.235	-0.418
Cl.O=C(CCl)N1CCC(Cc2nccs2)C1 (stereo not given)	-0.205	-0.436	-0.0505	-0.315	-1.01 (active)	-0.0765	-0.293	0.0972	-0.249	0.355
O=C(CCl)NC1(c2ccc3c(c2)OCCO3)CCCC1	-0.0936	-0.638	-0.154	-0.208	-1.32 (active)	-0.106	-0.537	-0.203	-0.213	-0.316
CC(NC(=O)CCl)c1cccc(Cl)c1 (stereo not given)	-0.345	-1.21 (active)	-0.202	-0.316	-1.58 (active)	-0.204	-0.426	-0.136	-0.301	0.118
Cl.O=C(CCl)N1CCC(n2nc3ccccc3n2)CC1	-0.35	-0.287	0.224	-0.494	-0.9	-0.23	-0.457	-0.135	-0.702	-0.441
O=C(CCl)N1CC2(CCOCC2)C1	-0.202	-0.345	-0.426	-0.00344	-1.21 (active)	0.139	-0.253	-0.483	-0.212	-0.888
O=C(CCl)NCc1ccc(Cl)cc1	-0.0688	-0.726	0.0877	0.0253	-1.24 (active)	0.379	-0.00645	-0.179	0.049	-0.354
N#Cc1cnn(-c2ccccc2)c1NC(=O)CCl	-0.394	-1.83 (active)	-0.0739	-0.397	-1.35 (active)	0.168	-0.235	-0.0214	-0.516	-0.0136
Cc1cnc2[nH]cc(CCNC(=O)CCl)c2c1	0.00839	-0.562	-0.0916	-0.297	-0.85	0.0619	-0.065	-0.0977	-0.336	0.0147
COc1ccccc1C(C)NC(=O)CCl (stereo not given)	-0.401	-0.997	-0.14	-0.451	-1.47 (active)	-1.18 (active)	-0.318	-0.0811	-0.251	-0.386
O=C(CCl)NC(Cn1ccccc1=O)c1ccccc1 (stereo not given)	0.102	-0.332	-0.224	-0.094	-1.61 (active)	0.233	-0.175	-0.0324	-0.0415	-0.972
O=C(CCl)N1CCN(C(=O)Nc2ccccc2)CC1	0.0713	-0.112	-0.00577	0.0846	-1.33 (active)	-0.441	0.033	-0.135	-0.101	0.0643
CS(=O)(=O)c1ccc(CNC(=O)CCl)cc1	-0.168	-0.575	-0.126	-0.155	-1.33 (active)	0.301	-0.165	-0.141	-0.268	-0.251
Cl.O=C(CN1CCN(C(=O)CCl)CC1)Nc1ccc(F)cc1	0.226	0.0571	0.0678	0.149	-1.2 (active)	0.501	-0.0699	-0.0791	-0.113	0.138
O=C(CCl)Nc1ccc(Cl)c(F)c1	-0.448	-1.15 (active)	0.0807	-0.221	-1.36 (active)	-0.216	-0.398	-0.142	-0.331	0.323
CC(NC(=O)CCl)c1csc(-c2ccccc2)n1.Cl (stereo not given)	-0.597	-1.07 (active)	-0.0372	-0.175	-1.3 (active)	-0.457	-0.71	-0.126	-0.386	-1.03 (active)
CS(=O)(=O)c1ccc(NC(=O)CCl)cc1	-0.109	-0.594	-0.257	0.0407	-1.26 (active)	0.206	-0.282	-0.104	-0.136	-0.145
Cc1c(NC(=O)CCl)c(=O)n(-c2ccccc2)n1C	-0.0267	-0.0828	0.192	-0.0588	-1.04 (active)	0.0974	-0.143	-0.099	-0.102	-0.462
O=C(CCl)N1CCC(S(=O)(=O)c2ccc(F)cc2)CC1	-0.129	-0.758	-0.03	-0.129	-1.14 (active)	0.498	-0.128	-0.175	-0.327	0.341
O=C(CCl)N1CCN(C(=O)N2CCCCC2)CC1	-1.28 (active)	-1.17 (active)	-0.0826	-0.335	-2.3 (active)	-0.528	-0.96	-0.21	-0.839	0.0515
CN(C(=O)CCl)c1nc2ccccc2s1	-0.243	-0.119	0.183	0.069	-0.925	0.484	-0.343	-0.116	-0.217	0.0425
Cl.O=C(CCl)N1CCn2cncc2C1	-0.541	-0.166	0.208	0.0226	-1.37 (active)	0.291	0.0547	-0.131	-0.372	-0.425
Cc1cccn2cc(CCNC(=O)CCl)nc12.Cl	-0.414	-0.338	0.19	-0.207	-1.98 (active)	0.136	-0.00232	-0.0824	-0.191	-0.607
O=C(CCl)Nc1ccc(F)cc1F	-0.161	-0.881	-0.105	-0.179	-1.47 (active)	0.078	-0.242	-0.129	-0.34	0.0073
CN1C(=O)c2ccc(NC(=O)CCl)cc2C1=O	-0.407	-1.76 (active)	0.154	-0.0627	-1.24 (active)	0.282	-0.2	-0.0313	-0.389	-0.455
